Structures are written as SMILES. Records with an inconclusive call do not appear. A call without a number means that no potency is given here. Active and inactive are the calls of the source. The call rests on the fitted dose curve; in most records, active means well fitted cell-killing curve with a large enough effect; inconclusive means small, poorly fitted or top-dose-only effect, or effect the other way; inactive means no such curve, though single readings can be large or run the other way.
Potency means the concentration at half of the fitted maximal effect.

The assay is described as follows: Viability qHTS for spleen associated tyrosine kinase inhibitor (SYKi) naive MV4-11 cells (AID 1963823). Further: nearly all actives have a fitted effect of over 40% in size. To be noted: MV4-11 AML viability, CellTiter-Glo luminescence, 72 h; series mostly up to 45 µM. An outline of the steps: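 Compounds were dispensed acoustically onto plates, MV4-11 cells (SYKi-naive) added at 500 per well, and plates incubated 72 hr at 37 C. CellTiter-Glo was added and luminescence measured after 10 min.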
As to `O=C(Nc1ccc2[nH]ncc2c1)C1CCC1`, the Potency entry is “inactive”.
As for `CC1(C)CC2C=C(C(=O)O)C3COC(=O)C(O)(CO)C23C1` (stereo unspecified), the Potency entry is “inactive”.
As to `C[C@@H]1C(=O)O[C@H]2C[C@]34[C@H]5C[C@@H](C(C)(C)C)[C@]36[C@@H](OC(=O)[C@H]6O)O[C@]4(C(=O)O5)[C@]21O`, the Potency entry was “inactive”.
In the case of `O=C(N/N=C/c1ccccc1O)c1ccncc1` it was 944 nM (active).
Turning to `C=CC(C)(O)CC/C=C(\C)C(=O)OC1C(O)C(CO)OC(OC(=O)C23CCC(C)(C)CC2C2=CCC4C5(C)CCC(OC6OC(COC7OCC(OC(C)=O)C(O)C7OC7OC(COC(C)=O)C(O)C(O)C7OC(C)=O)C(O)C(O)C6OC6OCC(O)C(O)C6O)C(C)(C)C5CCC4(C)C2(C)C(O)C3O)C1OC1OCC(OC2OCC(O)C(OC3OCC(O)C(O)C3O)C2O)C(O)C1O` (stereo unspecified), the Potency was 631 nM (active).
Next, `C=C1CC[C@H]2[C@@](C)(CCC(OC3OC(CO)C(O)C(O)C3O)[C@@]2(C)CO)C1C(=O)CC1=CCOC1=O` (stereo partly specified): “inactive”.
Next, `C=C1C2CCC3CC2(CC(O)C2(O)C1CC(OC1OC(CO)C(O)C(O)C1O)C2(C)C)CC3(C)O` (stereo unspecified): “inactive”; `CC1CCC2C(C)(C)[C@H](O)CC[C@]2(C)C12Cc1c(O)cc3c(c1O2)CN(C(CCC(=O)O)C(=O)O)C3=O` (stereo partly specified): “inactive”; `O=c1nc(-c2ccccn2)sc2ccccc12`: 1840 nM (active).
With `CC1=CC(=O)CC(C)(C)[C@H]1/C=C/C(CO)O[C@@H]1O[C@H](CO)[C@@H](O)[C@H](O)[C@H]1O` (stereo partly specified), the Potency result was “inactive”.
Turning to `C=C(C(=O)O)[C@@H]1CC[C@@]2(C)CC[C@@H](O)C(=C)C2C1` (stereo partly specified), the Potency result was “inactive”.

The values above are taken from PubChem BioAssay (NCATS).
